Measured values taken from PubChem BioAssay (EPA / NIEHS).
Inconclusive results are not listed. Activity calls are given as the source filed them. How the source made its calls, unless noted: active means hit-call score of the fitted dose curve at least 0.9, where 1 is the maximum; inconclusive means response in the unintended direction; inactive means score below 0.9.

Legend:
[1] = TOX21_p53_BLA_p2_viability: Viability Assessment in the Tox21 HCT-116 p53 Agonism Beta-lactamase Assay, Phase 2 (AID 2283591);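 further: actives lower the ATP signal meaning cytotoxicity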
Procedure, shortened: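 HCT116 p53-bla cells, 4000/well, dosed after 5 h plating (217-fold dilution of DMSO stocks) and incubated 16 h at 37C. Viability taken as cellular ATP by CellTiter-Glo luminescence after 30 min RT; signal loss marks cytotoxicity.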

[2] = target: Cellular tumor antigen p53 (Homo sapiens) (UniProt P04637); assay: TOX21_p53_BLA_p2_ratio: Tox21 HCT-116 p53 Agonism Beta-lactamase Assay, Ratio, Phase 2 (AID 2283592)
Procedure, shortened: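 An inducible beta-lactamase reporter in HCT116 cells signals p53 pathway activation. After 16 h chemical exposure at 37C, cells load CCF4-AM substrate for 2 h at room temperature; activity is the cleaved/uncleaved emission ratio relative to DMSO.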

[3] = TOX21_p53_BLA_p3_viability: Viability Assessment in the Tox21 HCT-116 p53 Agonism Beta-lactamase Assay, Phase 3 (AID 2283593);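 further: cells exposed to compound for 16 h before reading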
Procedure, shortened: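 HCT116 cells, 4000/well, dosed 5 h after plating by pin transfer (217-fold dilution from DMSO stock) and incubated 16 h at 37C, 5% CO2. Viability read as ATP luminescence with CellTiter-Glo after 30 min at room temperature.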

[4] = target: Cellular tumor antigen p53 (Homo sapiens) (UniProt P04637); assay: TOX21_p53_BLA_p3_ratio: Tox21 HCT-116 p53 Agonism Beta-lactamase Assay, Ratio, Phase 3 (AID 2283596)
Procedure, shortened: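 HCT116 p53-bla cells (4000/well) given compound in DMSO (217-fold dilution) after 5 h, incubated 16 h at 37C. CCF4-AM substrate 2 h at room temperature; 460/530 nm emission ratio, gain fitted against DMSO.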

[5] = TOX21_p53_BLA_p4_viability: Viability Assessment in the Tox21 HCT-116 p53 Agonism Beta-lactamase Assay, Phase 4 (AID 2283597);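 further: hits lower the luminescence signal meaning cytotoxicity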
Procedure, shortened: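 Compound exposure of HCT116 cells lasts 16 h at 37C, 5% CO2, with DMSO stocks diluted 217-fold. Cellular ATP is then quantified by CellTiter-Glo luminescence after 30 min at room temperature.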

[6] = TOX21_p53_BLA_p5_viability: Viability Assessment in the Tox21 HCT-116 p53 Agonism Beta-lactamase Assay, Phase 5 (AID 2283600)
Procedure, shortened: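 Counter-readout for cytotoxicity: ATP-dependent luminescence from CellTiter-Glo, read in the beta-lactamase wells after 30 min at RT, following a 16 h compound exposure at 37C.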

[7] = target: Cellular tumor antigen p53 (Homo sapiens) (UniProt P04637); assay: TOX21_p53_BLA_p4_ratio: Tox21 HCT-116 p53 Agonism Beta-lactamase Assay, Ratio, Phase 4 (AID 2283601)
Procedure, shortened: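 HCT-116 p53 beta-lactamase reporter cells (4000/well) preincubated 5 h, then compound (217-fold dilution of DMSO stock) for 16 h at 37C. CCF4-AM substrate added 2 h at room temperature; 460/530 nm emission ratio fitted upward versus DMSO.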

[8] = target: Thyroid hormone receptor alpha (Rattus norvegicus) + Thyroid hormone receptor beta (Rattus norvegicus) (UniProt P18113+P63059); assay: TOX21_TR_LUC_GH3_Agonist_Followup: Tox21 GH3 Thyroid Hormone Receptor Agonism Luciferase Follow-Up Assay (AID 2283939)
Procedure, shortened: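 Rat GH3 cells (1,500/well) in serum-free assay medium, treated with 15-point series, 92 uM to 5 nM final, for 24 h at 37C. Luciferase via ONE-Glo luminescence; gain of signal fitted against DMSO, T3 positive control.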

THRA (gene 7067) = THRA (gene 7067) (UniProt P10827); assay: TOX21_TRA_COA_Agonist_Followup_ratio: Tox21 Thyroid Hormone Receptor alpha Agonism through Coactivator Recruitment Follow-Up Assay, Ratio (AID 2283948; active means hit-call score of the fitted dose curve at least 0.9, where 1 is the maximum; inactive means score below 0.9)
Procedure, shortened: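 First, compound was incubated with 2.5 nM GST-TRα LBD in 0.10% BSA. Next, 200 nM fluorescein-SRC-2 and 2 nM Tb-anti-GST antibody were added. Finally, the 520:495 nm ratio was normalized to DMSO and T3 controls.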

THRB (gene 7068) [9] = target: THRB (gene 7068) (UniProt P10828); assay: TOX21_TRB_BLA_Agonist_Followup_ratio: Tox21 Thyroid Hormone Receptor beta Agonism Beta-lactamase (BLA) Follow-Up Assay, Ratio (AID 2283954)
Procedure, shortened: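 Human TRβ LBD–GAL4 DBD fusion in GeneBLAzer UAS-bla HEK293T cells; 11 concentrations in triplicate, 18 h at 37°C/5% CO2, T3 as agonist control. CCF4-AM substrate 2 h at room temperature; 460:530 nm ratio fitted for gain of signal versus DMSO.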

THRB (gene 7068) [10] = target: THRB (gene 7068) (UniProt P10828); assay: TOX21_TRB_COA_Agonist_Followup_ratio: Tox21 Thyroid Hormone Receptor beta Agonism through Coactivator Recruitment Follow-Up Assay, Ratio (AID 2283963; active means hit-call score of the fitted dose curve at least 0.9, where 1 is the maximum; inactive means score below 0.9)
Procedure, shortened: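 Cell-free TR-FRET coactivator recruitment: GST-tagged TRβ LBD (5.0 nM) with 0.10% BSA incubated with compound, then fluorescein-SRC-2 peptide (200 nM) and Tb-anti-GST antibody (2 nM) added. 520:495 nm ratio normalized to DMSO (0%) and T3 (100%).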

[11] = target: Retinoic acid receptor RXR-alpha (Homo sapiens) (UniProt P19793); assay: TOX21_TR_RXR_BLA_Agonist_Followup_ratio: Tox21 Thyroid Hormone Receptor beta Retinoid X Receptor alpha (RXRa) Agonism Beta-lactamase (BLA) Follow-Up Assay, Ratio (AID 2283968)
Procedure, shortened: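 This follow-up tests whether responses seen in the TR GH3 luciferase agonist screen are specific, using a GAL4-driven beta-lactamase reporter for RXRa in HEK293T cells. Compound exposure lasts 16 h; signal is the cleaved/uncleaved substrate ratio.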

[12] = TOX21_TR_RXR_BLA_Agonist_Followup_viability: Viability Assessment in the Tox21 Thyroid Hormone Receptor beta Retinoid X Receptor alpha (RXRa) Agonism Beta-lactamase (BLA) Follow-Up Assay (AID 2283970)
Procedure, shortened: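 In qHTS format, RXRa-bla HEK293T cells (2,500/well) received compound for 16h. ATP content was then measured with CellTiter-Glo, and responses were fitted bidirectionally relative to DMSO controls.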

[13] = target: Cellular tumor antigen p53 (Homo sapiens) (UniProt P04637); assay: TOX21_p53_BLA_p5_ratio: Tox21 HCT-116 p53 Agonism Beta-lactamase Assay, Ratio, Phase 5 (AID 2283599)
Procedure, shortened: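 HCT-116 p53-bla cells (4000/well) plated 5 h, dosed with compound (217-fold DMSO dilution) for 16 h at 37 C; CCF4-AM substrate 2 h at room temperature. Activity is the 460/530 nm emission ratio (405 nm excitation), fitted in gain-of-signal direction versus DMSO.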

[14] = CCTE_Harrill_HTTr_Viability_MCF7: CCTE's 6-hour Cell Viability Assessment for the High-Throughput Transcriptomics (HTTr) Platform, in MCF-7 cells cultured in DMEM + 10% fetal bovine serum, Harrill Lab (AID 2284010; active means hit-call score of the fitted dose curve at least 0.9, where 1 is the maximum; inactive means score below 0.9)
Procedure, shortened: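 Viability measured through PI dye exclusion by high-content imaging at 6 h post-dosing.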

[15] = CCTE_Harrill_HTTr_Apoptosis_MCF7: CCTE's 6-hour Apoptosis Assessment for the High-Throughput Transcriptomics (HTTr) Platform, in MCF-7 cells cultured in DMEM + 10% fetal bovine serum, Harrill Lab (AID 2284011; active means hit-call score of the fitted dose curve at least 0.9, where 1 is the maximum; inactive means score below 0.9)
Procedure, shortened: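 Cells are dosed with test chemicals at eight concentrations and imaged 6 hours later for caspase-3/7 activity using a green fluorogenic detection reagent. Activity is fitted in both directions against DMSO controls.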

[16] = CCTE_Harrill_HTTr_CellCount_MCF7: CCTE's Cell Proliferation Assessment for the High-Throughput Transcriptomics (HTTr) Platform, Harrill Lab (AID 2284012);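 further: count of Hoechst-stained nuclei per well by high-content imaging in MCF-7 cells; cells exposed to compound for six hours; intended direction is loss of nuclei count meaning fewer cells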
Procedure, shortened: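 Nuclei counting (Hoechst, high content imaging) in MCF-7 after a 6 h treatment at eight concentrations. Activity fitted bidirectionally, DMSO as negative control.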

[17] = ACEA_ER_AUC_viability: ACEA Biosciences xCELLigence Real-Time Cell Analysis on Estrogen Receptor Agonism for Viability (AID 2283782);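 further: continuous compound exposure with impedance area under curve over 80 h; hit means loss of impedance signal meaning reduced cell growth or viability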
Procedure, shortened: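 T47D cells preconditioned in phenol red-free RPMI with charcoal-stripped FBS, then dosed with 8-point 1:4 series from 100 uM (up to 0.5% DMSO). Impedance monitored up to ~80 h; area-under-curve loss versus DMSO taken as viability.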

Measured: outcome

Chain of Cellular tumor antigen p53 (Homo sapiens) (P04637 whole entry, looked up): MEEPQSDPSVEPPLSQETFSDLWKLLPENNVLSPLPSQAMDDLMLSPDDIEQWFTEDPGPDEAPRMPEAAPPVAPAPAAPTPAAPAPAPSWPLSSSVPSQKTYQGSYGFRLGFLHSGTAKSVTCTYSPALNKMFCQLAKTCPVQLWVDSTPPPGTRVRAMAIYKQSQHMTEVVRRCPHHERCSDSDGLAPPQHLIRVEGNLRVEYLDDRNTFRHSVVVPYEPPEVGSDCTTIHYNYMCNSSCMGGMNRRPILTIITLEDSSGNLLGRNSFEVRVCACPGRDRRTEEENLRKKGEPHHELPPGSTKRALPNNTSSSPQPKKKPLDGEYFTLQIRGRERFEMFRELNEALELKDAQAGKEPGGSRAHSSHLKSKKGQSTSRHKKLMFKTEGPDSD
Chain of THRB (gene 7068) (P10828 whole entry, looked up, the tested form may be a part): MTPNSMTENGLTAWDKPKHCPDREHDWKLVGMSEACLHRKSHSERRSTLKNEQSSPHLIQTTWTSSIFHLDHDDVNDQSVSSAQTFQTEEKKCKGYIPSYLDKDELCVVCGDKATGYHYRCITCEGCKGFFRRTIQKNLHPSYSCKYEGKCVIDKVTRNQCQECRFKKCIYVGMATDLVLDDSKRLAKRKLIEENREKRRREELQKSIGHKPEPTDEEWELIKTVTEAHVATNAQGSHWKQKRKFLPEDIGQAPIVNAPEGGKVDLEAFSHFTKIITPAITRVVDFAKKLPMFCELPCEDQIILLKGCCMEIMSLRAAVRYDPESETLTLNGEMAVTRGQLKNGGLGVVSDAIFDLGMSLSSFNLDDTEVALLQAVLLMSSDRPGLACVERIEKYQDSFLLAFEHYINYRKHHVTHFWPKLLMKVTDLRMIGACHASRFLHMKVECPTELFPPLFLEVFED
Chain of Thyroid hormone receptor alpha (Rattus norvegicus) + Thyroid hormone receptor beta (Rattus norvegicus) (P63059 whole entry, looked up): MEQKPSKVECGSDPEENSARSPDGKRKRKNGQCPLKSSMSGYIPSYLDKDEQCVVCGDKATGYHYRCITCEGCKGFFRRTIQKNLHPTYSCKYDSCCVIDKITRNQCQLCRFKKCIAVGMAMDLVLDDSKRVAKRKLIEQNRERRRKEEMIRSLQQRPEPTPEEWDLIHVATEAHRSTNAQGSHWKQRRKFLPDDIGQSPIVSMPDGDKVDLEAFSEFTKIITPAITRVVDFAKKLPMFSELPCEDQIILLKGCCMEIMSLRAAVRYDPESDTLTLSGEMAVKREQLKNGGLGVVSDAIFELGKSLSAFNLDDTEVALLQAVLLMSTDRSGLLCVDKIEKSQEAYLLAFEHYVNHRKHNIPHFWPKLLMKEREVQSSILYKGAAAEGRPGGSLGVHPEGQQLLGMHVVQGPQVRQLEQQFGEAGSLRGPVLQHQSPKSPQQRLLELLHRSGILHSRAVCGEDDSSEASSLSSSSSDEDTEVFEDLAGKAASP
Chain of Thyroid hormone receptor alpha (Rattus norvegicus) + Thyroid hormone receptor beta (Rattus norvegicus) (P18113 whole entry, looked up): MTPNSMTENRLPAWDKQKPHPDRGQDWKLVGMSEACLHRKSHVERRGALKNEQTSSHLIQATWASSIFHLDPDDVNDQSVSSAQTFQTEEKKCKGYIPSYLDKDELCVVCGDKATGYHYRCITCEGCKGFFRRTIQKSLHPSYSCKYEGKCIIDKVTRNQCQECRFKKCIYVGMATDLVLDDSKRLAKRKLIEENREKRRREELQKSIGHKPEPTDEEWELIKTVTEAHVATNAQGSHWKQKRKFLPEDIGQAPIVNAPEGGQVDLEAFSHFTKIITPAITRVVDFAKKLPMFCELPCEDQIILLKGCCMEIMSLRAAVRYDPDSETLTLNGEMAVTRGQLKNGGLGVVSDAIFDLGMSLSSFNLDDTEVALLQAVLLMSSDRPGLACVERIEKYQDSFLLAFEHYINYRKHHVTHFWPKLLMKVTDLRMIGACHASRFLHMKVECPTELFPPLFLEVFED
Chain of THRA (gene 7067) (P10827 whole entry, looked up, the tested form may be a part): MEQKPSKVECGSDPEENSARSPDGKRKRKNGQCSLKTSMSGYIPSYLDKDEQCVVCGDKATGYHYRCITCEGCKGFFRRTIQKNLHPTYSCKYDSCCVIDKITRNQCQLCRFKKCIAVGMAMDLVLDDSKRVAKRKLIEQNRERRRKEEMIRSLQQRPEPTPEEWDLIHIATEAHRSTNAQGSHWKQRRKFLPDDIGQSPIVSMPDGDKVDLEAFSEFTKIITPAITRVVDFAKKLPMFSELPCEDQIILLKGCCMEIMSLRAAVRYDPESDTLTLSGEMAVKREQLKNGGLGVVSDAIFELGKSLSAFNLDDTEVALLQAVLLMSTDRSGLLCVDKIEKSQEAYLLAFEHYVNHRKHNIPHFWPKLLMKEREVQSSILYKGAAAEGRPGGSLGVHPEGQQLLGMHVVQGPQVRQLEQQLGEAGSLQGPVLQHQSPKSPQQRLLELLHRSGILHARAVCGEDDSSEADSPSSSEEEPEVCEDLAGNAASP
Chain of Retinoic acid receptor RXR-alpha (Homo sapiens) (P19793 whole entry, looked up, the tested form may be a part): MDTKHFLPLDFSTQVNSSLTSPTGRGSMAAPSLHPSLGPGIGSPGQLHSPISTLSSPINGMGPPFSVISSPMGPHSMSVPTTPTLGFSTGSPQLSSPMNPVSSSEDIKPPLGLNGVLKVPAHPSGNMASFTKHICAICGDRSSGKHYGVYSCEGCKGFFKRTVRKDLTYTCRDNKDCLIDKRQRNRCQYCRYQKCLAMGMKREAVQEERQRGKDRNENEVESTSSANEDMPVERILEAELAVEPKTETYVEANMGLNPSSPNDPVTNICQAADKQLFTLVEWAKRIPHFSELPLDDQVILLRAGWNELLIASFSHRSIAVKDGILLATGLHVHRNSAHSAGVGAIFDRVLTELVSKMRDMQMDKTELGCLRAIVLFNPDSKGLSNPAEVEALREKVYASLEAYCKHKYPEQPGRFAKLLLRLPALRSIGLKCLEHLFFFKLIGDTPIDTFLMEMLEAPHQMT

Cc1ncc(CSSCc2cnc(C)c(O)c2CO)c(CO)c1O
inactive: [1] | [2] | [3] | [4] | [5] | [6] | [7]

CSCC[C@H](NC(=O)[C@H](Cc1ccc(OS(=O)(=O)O)cc1)NC(=O)[C@@H](N)CC(=O)O)C(=O)NCC(=O)N[C@@H](Cc1c[nH]c2ccccc12)C(=O)N[C@@H](CCSC)C(=O)N[C@@H](CC(=O)O)C(=O)N[C@@H](Cc1ccccc1)C(N)=O
not listed: [13] | [14] | [15] | [16] | [17]
inactive: all other assays above

O=C1Nc2ccccc2C1=O
inactive: [1] | [2] | [3] | [4] | [13] | [6]

CC(C(=O)O)c1ccc(-c2ccccc2)c(F)c1 (stereo not given)
inactive: [1] | [2] | [3] | [4] | [5] | [6] | [7] | [14] | [15] | [16]

COC(=O)[C@H]1[C@H]2C[C@H]3c4[nH]c5ccccc5c4CCN3C[C@H]2CC[C@@H]1O
inactive: [1] | [2] | [3] | [4] | [13]

OCC(CBr)(CBr)CBr
inactive: [1] | [2] | [3] | [4] | [5] | [7]

CC(Cl)=CCCl
inactive: [1] | [2] | [3] | [4] | [5] | [7]

CC1(C)CC(N)CC(C)(C)N1
inactive: [1] | [2] | [3] | [4] | [5] | [6] | [7] | [17]

C[N+]1(C)[C@@H]2CC(OC(=O)C(O)(c3cccs3)c3cccs3)C[C@H]1[C@@H]1O[C@@H]12 (stereo not given in full)
inactive: [1] | [2] | [3] | [4] | [5] | [7]

OC[C@H]1O[C@@H](O[C@H]2[C@H](O)[C@@H](O)C(O)O[C@@H]2CO)[C@H](O)[C@@H](O)[C@@H]1O (stereo not given in full)
inactive: [1] | [2] | [3] | [4] | [13] | [6]

CC=C1[C@H]2C=C(C)C[C@]1(N)c1ccc(=O)[nH]c1C2
inactive: [1] | [2] | [3] | [4] | [13] | [6]

C[N+](C)(C)CC(O)CC(=O)[O-] (stereo not given)
inactive: [1] | [2] | [3] | [4] | [13] | [6]
